Only some compounds are listed: those with a hit (about 8% of all), similar ones and a draw of the others.
HT1080NT lethal: kills 2HG-producing HT-1080-NT fibrosarcoma cells; HT-1080-NT fibrosarcoma viability, CellTiter-Glo ATP luminescence, 48 h; Potency, µM (series often up to 46.1 µM), for inactives: at the highest dose activity, negative = less viability, usual class: cytotoxic; 360,000 tested, 1.6% active;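 also: NT is the 2HG producing partner of a matched IDH1 knockdown line; 0% = DMSO-treated cells and -100% = media-only wells without cells; nearly all actives have a fitted effect of over 55% in size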
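Compounds were tested in concentration-response format on HT-1080-NT cells for 48 hours at 37 degrees C. Cell viability came from CellTiter-Glo luminescence; curves were classified by r2, response magnitude and activity.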
HT1080 IDH1KD tx: toxicity to HT-1080 IDH1 knockdown cells (counter line); Potency, µM (series often up to 46.1 µM), for the others: at the highest dose activity, negative = toxicity, actives largely listed as cytotoxic; 360,000 tested, 2% active; HT-1080 IDH1 knockdown viability, ATP luminescence, 48 h;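 also: 0% = DMSO wells and -100% = cell-free medium wells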
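Viability of IDH1-knockdown HT-1080 fibrosarcoma cells was assessed by CellTiter-Glo after 48 h at 37 °C with titrated compound; concentration-effect curves were classified by fit quality and response size.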
KB-3-1 tox: kills parental KB-3-1 adenocarcinoma cells; KB-3-1 viability, CellTiter-Glo ATP luminescence, 72 h; Potency, µM (series often up to 46.1 µM), hits mostly cytotoxic; 400,000 tested, 1.4% active; AID 1347075; also: % is scaled to controls: 0 for no effect and ±100 for the full control effect; nearly all actives have a fitted effect of over 60% in size
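72 h, 37 °C compound treatment of KB-3-1 parental cells; CellTiter-Glo added, 10 min, luminescence read. Data corrected against DMSO-only plates and normalized before curve fitting.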
MCF10A rereplic: induces DNA re-replication in MCF 10a normal breast cells | MCF 10A DNA re-replication, Hoechst nuclear intensity, 48 h | Potency, µM (series often up to 46.1 µM), inactives show at the top dose activity, positive = re-replication, actives largely listed as activators | 350,000 tested, 2.9% active | AID 624296; also: % of control where 0% means no effect; nearly all actives have a fitted effect of over 50% in size
KB-V1 MDR tox: KB-V1 MDR subline cytotoxicity. Potency, µM (titrated, usually from 46.1 µM), most hits filed as cytotoxic. KB-V1 MDR cells viability, CellTiter-Glo, 72 h. 400,000 tested, 3.4% active; also: % is scaled to controls: 0 for no effect and ±100 for the full control effect; nearly all actives have a fitted effect of over 60% in size
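Following 72 h at 37 degrees C with compound, KB-V1 cell viability was read by CellTiter-Glo luminescence, medium being phenol-red-free DMEM plus 10% FBS; concentration-response parameters came from normalized, curve-fitted qHTS data.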
SW480 rereplic: induces DNA re-replication in SW480 colon adenocarcinoma cells. 340,000 tested, 1.8% active. SW480 DNA re-replication, Hoechst DNA content imaging, 48 h. AID 624297. Potency, µM (series often up to 46.1 µM), inactives show top-dose re-replication activation, most hits filed as activators; also: % of control where 0% means no effect; nearly all actives have a fitted effect of over 55% in size
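Treated cells incubate 48 hr (37 C, 5% CO2), are stained 40 min with Hoechst, and nuclear fluorescence is enumerated; a rise in nuclei with high DNA signal marks re-replication.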
The depositor's hits bear a star; ! = not active in a repeat; [ ] = dose if it differs, or a comment. Calls follow the shape of the dose curve; as a rule, active = well fitted curve in the direction sought with a large enough effect; inconclusive = small, poorly fitted or top-dose-only effect, or another doubt; inactive = no such curve, though single readings can be large; an effect the other way counts as inactive or inconclusive. Potency is read from the fitted curve at half-maximal effect.

Screening O=C(Nc1cc(Sc2ccccn2)cc([N+](=O)[O-])c1)c1cccc(F)c1 returned HT1080NT lethal -25.4%, HT1080 IDH1KD tx inconclusive, KB-3-1 tox 13µM*, MCF10A rereplic 5.4%, KB-V1 MDR tox 13µM* and SW480 rereplic -3.4%.
`Cc1c(C(=O)NCc2ccccn2)sc2nc(-c3ccccc3)cn12` gave HT1080NT lethal inconclusive, HT1080 IDH1KD tx inconclusive, KB-3-1 tox 9.2µM*, MCF10A rereplic 14.6%, KB-V1 MDR tox inactive and SW480 rereplic -5.3%.
CN1C(=O)/C(=C/c2ccccc2Cl)Sc2ccc(C(=O)NCc3cccnc3)cc21 was read as HT1080NT lethal inconclusive, HT1080 IDH1KD tx inconclusive, KB-3-1 tox inactive, MCF10A rereplic 20.6µM*, KB-V1 MDR tox inactive and SW480 rereplic -4.9%.
`Cc1c(CCOC(=O)c2cc([N+](=O)[O-])cc([N+](=O)[O-])c2)sc[n+]1CC(=O)c1ccccc1` gave HT1080NT lethal 0.2%, HT1080 IDH1KD tx 7.8%, KB-3-1 tox inactive, MCF10A rereplic 1.5%, KB-V1 MDR tox inactive and SW480 rereplic -24.9%.
COc1ccc(Cl)cc1C(=O)NCCN(C)C was read as HT1080NT lethal -1.6%, HT1080 IDH1KD tx -11.6%, KB-3-1 tox inactive, MCF10A rereplic 12.0%, KB-V1 MDR tox inactive and SW480 rereplic -16.6%.
Screening Cc1cnc(C(=O)Nc2cccc3cccnc23)cn1 returned HT1080NT lethal inconclusive, HT1080 IDH1KD tx inconclusive, KB-3-1 tox 5.17µM*, MCF10A rereplic inconclusive, KB-V1 MDR tox inconclusive and SW480 rereplic inconclusive.
`O=c1cc(-c2ccc(F)cc2)nc(SCc2nc(-c3cccc(C(F)(F)F)c3)no2)[nH]1` gave KB-3-1 tox inactive and KB-V1 MDR tox inactive.
Screening COc1cc(C(=O)NCCNc2nc3c(C)c(C)ccc3cc2C#N)cc(OC)c1OC returned HT1080NT lethal -0.8%, HT1080 IDH1KD tx 4.1%, KB-3-1 tox inactive, MCF10A rereplic 20.6µM*, KB-V1 MDR tox inactive and SW480 rereplic inconclusive.
`CCN(CC)c1ccc(/C=N/N(c2ccccc2)c2ccccc2)c(O)c1` gave HT1080NT lethal -3.4%, HT1080 IDH1KD tx -12.0%, KB-3-1 tox inactive, MCF10A rereplic inconclusive, KB-V1 MDR tox 16.4µM* and SW480 rereplic inconclusive.
`OCCN1CCN(c2nc(-c3ccccc3)c3cc(Cl)ccc3n2)CC1` gave HT1080NT lethal inconclusive, HT1080 IDH1KD tx inconclusive, KB-3-1 tox inconclusive, MCF10A rereplic inconclusive, KB-V1 MDR tox inactive and SW480 rereplic 14.6µM*.
Screening Cc1ccc(NS(=O)(=O)c2cc3c4c(cccc4c2)C(=O)NC3=O)cc1C returned HT1080NT lethal 7.31µM*, HT1080 IDH1KD tx 5.17µM*, KB-3-1 tox 14.6µM*, MCF10A rereplic 14.6µM*, KB-V1 MDR tox inconclusive and SW480 rereplic 27.7%.
`Cc1ccc(C(=O)OC(C(=O)Nc2ccc(Cl)cc2C(F)(F)F)c2ccccc2)cc1` (stereo not given) gave HT1080NT lethal inconclusive, HT1080 IDH1KD tx inconclusive, KB-3-1 tox inactive, MCF10A rereplic inconclusive, KB-V1 MDR tox inactive and SW480 rereplic -1.0%.
For Cc1ccc(-n2cnc3cc(C(=O)NC4CCCCCC4)ccc32)cc1Cl the results were KB-3-1 tox inactive and KB-V1 MDR tox inactive.
For CC(=O)Nc1ccc(C=CC=Cc2cccc([N+](=O)[O-])c2)cc1 the results were HT1080NT lethal -2.0%, HT1080 IDH1KD tx -29.9%, KB-3-1 tox inactive, MCF10A rereplic inconclusive, KB-V1 MDR tox 20.6µM* and SW480 rereplic inconclusive.
Screening CCOC(=O)N1C(=O)[C@](CC)(c2ccccc2)N1C(=O)OCC returned HT1080NT lethal 13.2%, HT1080 IDH1KD tx 5.1%, KB-3-1 tox inactive, MCF10A rereplic 16.4µM*, KB-V1 MDR tox inactive and SW480 rereplic inconclusive.
For O=C(c1ccc2c(c1)N(Cc1ccc(Cl)cc1)C(=O)c1ccccc1S2=O)N1CCN(c2ccccc2F)CC1 (stereo not given) the results were KB-3-1 tox inactive and KB-V1 MDR tox inactive.
`O=C(Oc1cccc2cccnc12)c1ccc(N2C(=O)C3C4CCC(C4)C3C2=O)cc1` (stereo not given) gave HT1080NT lethal 16.4µM*, HT1080 IDH1KD tx 13µM*, KB-3-1 tox inactive, MCF10A rereplic 14.6µM*, KB-V1 MDR tox inactive and SW480 rereplic 18.4µM*.
For O=C(c1ccc(Cl)c(Cl)c1)N1CCC(=O)N([C@H](COCc2ccc(Cl)cc2)Cc2ccccc2)CC1 the results were HT1080NT lethal inconclusive, HT1080 IDH1KD tx 25.9µM*, KB-3-1 tox inconclusive and KB-V1 MDR tox 20.6µM*.
Screening Cc1ccc2c(c1)nnn2C1CCN(S(=O)(=O)c2cccc(S(=O)(=O)N(C)C)c2)CC1 returned HT1080NT lethal -21.5%, HT1080 IDH1KD tx -17.5%, KB-3-1 tox inactive, MCF10A rereplic 6.1%, KB-V1 MDR tox inactive and SW480 rereplic 1.4%.
For Cc1cc(C)c2c(N)c(C(=O)N/N=C/c3cccnc3)sc2n1 the results were HT1080NT lethal 21.2%, HT1080 IDH1KD tx 5.3%, KB-3-1 tox inactive, MCF10A rereplic 16.4µM*, KB-V1 MDR tox inactive and SW480 rereplic inconclusive.
Cc1cc(C(=O)Nc2nc3c(s2)CCCC3)no1 was read as HT1080NT lethal -0.2%, HT1080 IDH1KD tx 10.6%, KB-3-1 tox inactive, MCF10A rereplic 0.3%, KB-V1 MDR tox 16.4µM* and SW480 rereplic 1.8%.
`Nc1ccc(C(=O)N/N=C/c2cn(Cc3ccc(F)cc3)c3ccccc23)cc1` gave HT1080NT lethal -17.1%, HT1080 IDH1KD tx -25.4%, KB-3-1 tox inactive, MCF10A rereplic 7.0%, KB-V1 MDR tox inactive and SW480 rereplic 0.8%.
For CN(C)CCNC(=O)c1cccc(-c2cnc3c(NC=O)cc(-c4ccc(S(C)(=O)=O)cc4)cn23)c1 the results were HT1080NT lethal 5.2%, HT1080 IDH1KD tx 1.6%, KB-3-1 tox inactive and KB-V1 MDR tox inactive.
CC(=O)/C(=N\Nc1ccc(Cl)cc1)Sc1nnc(-c2ccccc2)n1-c1ccccc1 was read as HT1080NT lethal inconclusive, HT1080 IDH1KD tx -3.0%, KB-3-1 tox inactive, MCF10A rereplic inconclusive, KB-V1 MDR tox inconclusive and SW480 rereplic 25.9%.
For O=C(Nc1ccc2c(c1)OCO2)C1Cc2c(-c3ccc4c(c3)OCO4)ccnc2O1 (stereo not given) the results were HT1080NT lethal inconclusive, HT1080 IDH1KD tx 4.11µM*, KB-3-1 tox inconclusive and KB-V1 MDR tox 8.2µM*.
Screening CC(=O)Nc1cccc(OCc2ccc(S(=O)(=O)Cc3ccccc3)cc2)c1 returned HT1080NT lethal -1.3%, HT1080 IDH1KD tx -6.7%, KB-3-1 tox inactive, MCF10A rereplic 4.8%, KB-V1 MDR tox 18.4µM* and SW480 rereplic -37.6%.
